ClpP mod: qHTS Assay for Activators of ClpP; purified B. subtilis ClpP, FRET peptide cleavage, 20 min; Potency, µM (titrated, usually from 57.5 µM); hit rate 1.9% among 340,000; active = well fitted falling curve with a large enough effect; inconclusive = small, poorly fitted or top-dose-only effect; inactive = no such curve, though single readings can be large or run the other way; also: the source files actives as falling curves though it sought activators and does not explain the sign; nearly all actives have a fitted effect of over 65% in size
Target sequence (P80244 whole entry, looked up): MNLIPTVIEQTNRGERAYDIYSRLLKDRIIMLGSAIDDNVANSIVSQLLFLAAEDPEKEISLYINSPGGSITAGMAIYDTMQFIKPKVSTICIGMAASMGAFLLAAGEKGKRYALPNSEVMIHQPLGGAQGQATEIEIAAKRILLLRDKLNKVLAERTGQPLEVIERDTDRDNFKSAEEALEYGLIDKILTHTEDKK
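FRET quenching reversal measured ClpP activation: 10 microg/mL B. subtilis ClpP at pH 8 with the FRET-FV decapeptide, read at 430 nm after 320 nm excitation. The 20-min minus 0-min signal was scaled between DMSO/no-enzyme wells and ADEP (5.8 microM final).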
uPA surface inh: inhibitors of cell surface uPA generation; cell surface uPA generation assay, qHTS; hit rate 0.31% among 330,000; Potency, µM (highest dose often 38.3 µM), usual class: inhibitors; active = well fitted inhibition curve with a large enough effect; inconclusive = small, poorly fitted or top-dose-only effect; inactive = no such curve, though single readings can be large or run the other way; tested in mouse RAW 264.7 cells; also: nearly all actives have a fitted effect of over 55% in size
TCR act: activators of T cell receptors | primary human leukocytes, anti-CD3, IL-2 HTRF, 48 h | Potency, µM (highest dose often 9.22 µM), hits mostly activators | 330,000 tested, under 10 active | AID 504894
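48 hr co-incubation of compounds, a-CD3 beads and primary human leukocytes; IL-2 quantified homogeneously by HTRF with anti-IL-2 K and d2 conjugates.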
Sfp PPTase inh: blocks B. subtilis Sfp PPTase activity; Q9F4F7; Biochemical Sfp PPTase activity, qHTS; Potency, µM, most hits filed as inhibitors; hit rate 3.5% among 310,000; AID 1490;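 also: the enzyme is Sfp with the accession as filed and its product quenches rhodamine fluorescence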
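Buffer: 50 mM Hepes-Na pH 7.6, 10 mM MgCl2, 0.01% Nonidet P-40, 0.01% BSA. Enzyme 15 nM, pre-exposed to compound 15 min; substrates then added and fluorescence change tracked over 30 min.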
Hits are given with their value; 0 = inactive; ? = inconclusive; - = no result shown; ! = not active in a repeat. Rows were chosen to be rich in hits. Some 4.2% of all compounds tested hit in one or more screens of this group. Unless noted, calls follow the shape of the dose curve; as a rule, active = well fitted curve in the direction sought with a large enough effect; inconclusive = small, poorly fitted or top-dose-only effect, or another doubt; inactive = no such curve, though single readings can be large; an effect the other way counts as inactive or inconclusive.

SMILES	ClpP mod	uPA surface inh	TCR act	Sfp PPTase inh
CCN(c1ccccc1)S(=O)(=O)c1ccc(NC(=O)c2nc(S(C)(=O)=O)ncc2Cl)cc1	0	?	0	20µM
CN(C)c1nc(-c2ccccn2)nnc1-c1ccccc1	0	0	0	79.4µM
CC(=O)c1ccccc1OCCCCN1CCCCC1	0	0	0	0
COc1ccc(C(=O)NC2CCCCCCC2)cc1OC	0	0	0	-
COc1ccc(NC(=O)CN2C(=O)NC3(CCCc4ccccc43)C2=O)c(OC)c1 (stereo not given)	15.8µM	0	0	-
COc1ccc(-c2noc(CSc3nc(-c4ccccc4)cc(=O)[nH]3)n2)cc1OC	0	0	0	35µM
COCCNc1nc(Oc2ccc(NC(C)=O)cc2)c2sc(-c3ccccc3)cc2n1	31.6µM	-	-	-
CCc1ccc2c(c1)c1nc(C)sc1n2CC	0	0	0	28.2µM
COCOc1cc(OC)ccc1C(=O)/C=C/c1cccc(C(F)(F)F)c1	-	-	-	0
Cc1ccc(-c2csc3nc4cc(C(=O)NC5CCC(O)CC5)ccc4c(=O)n23)cc1 (stereo not given)	0	0	0	56µM
Cc1cccc(NC(=O)COC(=O)Cc2cccs2)c1C	25.1µM	0	0	-
CCOC(=O)C1(Cc2cccc(Cl)c2)CCCN(C(=O)c2cn[nH]c2)C1 (stereo not given)	0	0	0	0
COc1ccccc1CC(=O)NC1CC1	0	0	-	0
CC1CC(C(F)(F)F)n2nc(C(=O)O)cc2N1 (stereo not given)	0	0	0	0
COc1cc(CNCCN2CCOCC2)ccc1OCC(=O)NC(C)(C)C	-	0	0	71µM
Cc1ccc(S(=O)(=O)N(CC(=O)NC2CCCCCC2)c2ccccc2F)cc1	0	-	0	0
O=C(COC(=O)c1cccs1)NCCN1C(=O)CSC1=O	0	0	0	0
Cc1ccc(/C=N/n2c(-c3ccncc3)n[nH]c2=S)o1	-	0	0	25µM
O=C1NCCOC(=O)[C@@H](Cc2ccc(F)cc2)C/C=C\C[C@@H]1CC(=O)N(CCO)Cc1ccccc1	0	0	0	-
C[C@@H]1/C=C\CC(=O)OC[C@H](C)C(=O)N[C@@H](Cc2ccccc2)C(=O)OC1	-	-	-	0
CCCCS(=O)c1c(O)c2ccccc2[nH]c1=O (stereo not given)	0	0	0	0
O=C(Nc1ccc(Cl)cc1)Nc1ccccc1Sc1ncc([N+](=O)[O-])s1	0	?	0	50µM
O=C1/C(=C/c2cccnc2)SC(=S)N1N1CCOCC1	0	0	0	0
CC(=O)Nc1ccc2nc(-c3ccco3)[nH]c2c1	-	0	0	0
O=C(c1ccccc1)N1N=C(c2ccccc2)CC1c1ccccc1[N+](=O)[O-] (stereo not given)	25µM	0	0	0
SMILES	ClpP mod	uPA surface inh	TCR act	Sfp PPTase inh
Cc1ccc2cccc(SCC(=O)NCc3ccco3)c2n1	14µM	0	0	0
N#C/C(=C\Nc1ccc2cn[nH]c2c1)c1nc(-c2ccc(Cl)cc2)cs1	-	0	0	56.2µM
CN(C(=O)c1cccc(Br)c1)C1CCS(=O)(=O)C1 (stereo not given)	-	0	0	-
CCOc1cc(/C=C2\C(=O)ON=C2C)ccc1OCc1ccccc1	?	0	0	22µM
O=C(N/N=C/C(Cl)=C/c1ccc([N+](=O)[O-])cc1)C(=O)Nc1ccccc1C(=O)O	-	0	0	35µM
Cc1cccnc1C(NC(=O)C1CCN(CCCOc2ccc(F)cc2)CC1)c1ccccc1 (stereo not given)	0	-	-	-
COC(=O)c1csc(C2OC(CO)C(O)C2O)n1 (stereo not given)	0	-	-	-
Cc1cc(Nc2cccc(Cl)c2)nc2ccc(NC(=O)c3ccc(F)cc3Cl)cc12	28.2µM	-	-	-
CCc1ccc2nc(NC(=O)CCCc3cccs3)sc2c1	12.6µM	0	0	0
CCOC(=O)CCC(NC(=O)CCCCC(=O)NC(CCC(=O)OCC)C(=O)OCC)C(=O)OCC (stereo not given)	0	0	0	0
COc1ccc(C)cc1NC(=O)C(=O)NCCc1csc(-c2ccc(C)cc2)n1	0	-	-	-
COc1ccc(-c2n[nH]c(=S)n2-c2cc(OC)ccc2OC)cc1	-	0	0	79µM
COc1ccc2nc(Cl)c(C3CC(c4ccco4)=NN3C(=O)CCC(=O)O)cc2c1 (stereo not given)	0	0	0	0
COc1ccccc1/C=C\C=N\n1c(-c2ccc(Cl)cc2Cl)n[nH]c1=S	0	0	0	0
Cc1ccc(N/C=C/C(=O)c2cccs2)cc1C	-	0	0	50µM
S=C(NCCCN1CCOCC1)Nc1ccc(Cl)cc1	0	0	0	0
COc1ccc(OC)c(-n2c(-c3cccc(O)c3)n[nH]c2=S)c1	0	0	0	25µM
CCOC(=O)c1cccc(NC(=O)CCC(=O)N2CC(C)Oc3ccc(C)cc32)c1 (stereo not given)	0	-	-	-
CC(=O)c1sc(N/N=C2\CC3CCC2(C)C3(C)C)nc1C (stereo not given)	-	0	0	28.2µM
Cc1noc(/C=C/c2cccnc2)c1[N+](=O)[O-]	0	7.9µM	0	0
Cc1ccc2nccc(/C=C/c3ccc(N(C)C)cc3)c2c1	0	-	-	-
COc1ccccc1S(=O)(=O)Cc1ccc(C(=O)N2CCN(c3ccccn3)CC2)o1	0	0	0	79.4µM
CCC(c1nnnn1Cc1ccco1)N(CCc1ccccc1)Cc1cc2cc(C)ccc2[nH]c1=O (stereo not given)	0	0	0	18µM
CCCC(=O)N1CCc2cc(OC)c(OC)cc2C1c1cc2cc3c(cc2[nH]c1=O)OCO3 (stereo not given)	?	0	0	-
COC(=O)[C@@H](N)Cc1ccc(O)cc1	-	-	-	0
SMILES	ClpP mod	uPA surface inh	TCR act	Sfp PPTase inh
O=C(/C=C/c1cccs1)N1CCCCC1	-	0	0	0
CC(C)C[C@H](NC(=O)[C@H](Cc1cnc[nH]1)NC(=O)[C@@H](N)Cc1cnc[nH]1)C(=O)NCC(=O)NCC(=O)N[C@@H](C)C(=O)N[C@@H](CCCCN)C(=O)N[C@@H](CCC(N)=O)C(=O)N[C@@H](C)C(=O)NCC(=O)N[C@@H](CC(=O)O)C(=O)N[C@H](C(=O)O)C(C)C	-	-	-	0
C/C(=N/NC(N)=S)c1ccccc1[N+](=O)[O-]	0	0	0	22µM
O=C(Nc1nnc2n1CCS2)c1ccco1	-	0	0	56µM
Cc1cc(NC(=O)c2cc(-c3ccccn3)nc3ccccc23)no1	0	0	0	0
Cc1ccc(C)c(N=Nc2nc3ccccc3n2C)c1	0	?	0	0
Nc1c(C(=O)Nc2ccc3c(c2)OCCO3)nnn1Cc1ccc(F)cc1	11µM	0	0	-
COc1cccc(Cn2c(Cn3c(-c4cnccn4)nc4ccccc43)nc3ccccc32)c1	0	-	-	-
COc1ccc(-c2c(NC(=O)C(C)C)n(C)c3ccccc3c2=O)cc1	28.2µM	-	0	0
Cc1ccc2[nH]c(=O)c3cc(C(=O)N(C)C4CCCCC4)sc3c2c1	0	0	0	0
COc1ccc(-[n+]2c(C)cc(/C=C3\Sc4ccccc4N3C)cc2C)cc1	0	?	0	20µM
CC(C)(C)c1ccccc1OCCCCCn1ccnc1	-	0	0	56µM
CN(C(=O)CSc1nc2ccc(NC(=O)CCc3ccccc3)cc2s1)c1ccccc1	0	-	-	-
COc1ccccc1CNC(=O)CNC(=O)[C@@H]1Cc2ccccc2CN1	0	0	0	0
CC(=O)c1ccc(NC(=S)Nc2cccc3cnccc23)cc1	-	0	0	2.5µM
CCN(CC)c1ccc(C(=O)OCc2cc(=O)oc3cc(O)ccc23)cc1	32µM	0	0	0
